Source: PubChem
JMJD2A Tudor – inhibitors of human JMJD2A Tudor domain; O75164; 390,000 compounds, 4.4% hits; AID 504339; AlphaScreen JMJD2A-Tudor / H3K4me3 peptide binding; Potency, µM (doses to about 114 µM), inactives show top-dose activity change, negative = inhibition, usual class: inhibitors; further: potency means the concentration at half of the fitted maximal effect; on the % scale 0 is the no-effect control and ±100 the full control effect; nearly all actives have a fitted effect of over 50% in size
CtBP-E1A inh – CtBP/E1A binding inhibition; 340,000 compounds, 0.49% hits; AID 651724; activity change, % (no concentration beside the values); AlphaScreen GST-E1A/His-CtBP binding, 1536-well; stronger effect = lower value; in the data active means activity change below about -65%; inconclusive means mostly about -30% to -63%; further: on the % scale 0 is the no-effect control and ±100 the full control effect
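Steps: dispense buffer (Tris pH 8.0, NaCl 300 mM, TCEP 1 mM, BSA, Tween 20); add 5X protein mix (GST-E1A, His-CtBP, 125 nM each); pin 23 nL compound; 2 h at 37 °C, dark; add 5X beads (50 ug/mL); 1 h; read.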
HP1b chromo inh – blocks HP1-beta chromodomain binding to methylated histone tails; P83916; AlphaScreen HP1-beta / biotin-H3K9me3 peptide binding; Potency, µM (doses to about 114 µM), inactives show top-dose activity change, negative = inhibition, most hits filed as inhibitors; 390,000 compounds, 0.56% hits; further: potency means the concentration at half of the fitted maximal effect; nearly all actives have a fitted effect of over 70% in size
Target sequence (P83916 whole entry, looked up): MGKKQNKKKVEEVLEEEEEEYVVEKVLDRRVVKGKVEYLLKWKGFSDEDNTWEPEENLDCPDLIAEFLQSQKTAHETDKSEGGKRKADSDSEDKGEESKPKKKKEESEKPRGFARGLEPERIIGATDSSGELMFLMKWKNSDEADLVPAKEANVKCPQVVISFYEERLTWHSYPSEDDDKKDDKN
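Compound inhibition of the preformed complex between 50 nM HP1-beta and 50 nM biotinylated H3K9me3 peptide was read by AlphaScreen. Buffer was PBS pH 7.4 with 0.01% Tween-20. Incubations ran 30 min at room temperature, with 10 ug/mL donor/acceptor beads.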
BAZ2B block – BAZ2B (human) inhibition; AlphaScreen BAZ2B-H3K14Ac peptide displacement; 360,000 compounds, 4.4% hits; Q9UIF8; Potency, µM (doses to about 114 µM), for inactives: at the top dose activity change, negative = inhibition, hits mostly inhibitors; further: potency means the concentration at half of the fitted maximal effect; on the % scale 0 is the no-effect control and ±100 the full control effect; nearly all actives have a fitted effect of over 60% in size
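AlphaScreen displacement: compounds (up to 110uM) incubated 30 min at room temperature with a preformed 50 nM BAZ2B/50 nM biotinylated H3K14Ac peptide complex in PBS pH 7.4 with Tween-20. Donor and acceptor beads at 10 ug/mL final added, 20 min light-protected before reading.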
G9a inh – G9a (human) methyltransferase inhibition; Q96KQ7; G9a H3K9 monomethylation, AlphaScreen, 2 h; Potency, µM (highest dose often 102 µM), for the others: top-dose activity, negative = inhibition, most hits filed as inhibitors; 350,000 compounds, 8.8% hits; AID 504332; further: potency means the concentration at half of the fitted maximal effect; on the % scale 0 is the no-effect control and ±100 the full control effect; nearly all actives have a fitted effect of over 75% in size
Target sequence (Q96KQ7 913-1193 limits assumed): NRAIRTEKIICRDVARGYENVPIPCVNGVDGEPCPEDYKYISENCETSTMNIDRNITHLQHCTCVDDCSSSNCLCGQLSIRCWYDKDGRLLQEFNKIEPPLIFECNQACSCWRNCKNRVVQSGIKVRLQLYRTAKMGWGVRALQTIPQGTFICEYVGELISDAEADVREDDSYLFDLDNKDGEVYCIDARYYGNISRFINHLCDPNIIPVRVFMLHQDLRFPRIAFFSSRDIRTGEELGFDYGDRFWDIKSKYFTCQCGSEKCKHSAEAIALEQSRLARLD
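AlphaScreen detection with an anti-monomethyl H3K9 antibody quantified product after a 2 h room-temperature reaction containing 500 nM biotinylated H3K9 peptide, 20 µM SAM and 20 nM enzyme, which had been preincubated 15 min with compound.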
Six1-Eya2 blk – inhibitors of human Six1/Eya2 interaction; Q15475+O00167; AlphaScreen GST-Six1/His-Eya2 binding, biochemical; stronger effect = lower value; activity change, % (test concentration not listed); 360,000 compounds, 0.56% hits; AID 651725; in the data active means activity change below about -65%; inconclusive means mostly about -30% to -63%; further: on the % scale 0 is the no-effect control and ±100 the full control effect
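AlphaScreen with GST-Six1 and His-Eya2 (5X mix: 250 nM and 500 nM), glutathione donor and nickel acceptor beads; buffer 50 mM Tris pH 8.0, 300 mM NaCl, 1 mM TCEP; 1 h at 37 C in the dark.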
* = called active by the depositor; ? = inconclusive; . = no result shown; ! = a repeat was not active; [ ] = remark or other dose. An excerpt weighted towards active compounds, which were near 10% of everything screened. Unless noted, the call rests on the fitted dose curve; in most records, active means well fitted inhibition curve with a large enough effect; inconclusive means small, poorly fitted or top-dose-only effect; inactive means no such curve, though single readings can be large or run the other way.

SMILES	JMJD2A Tudor	CtBP-E1A inh	HP1b chromo inh	BAZ2B block	G9a inh	Six1-Eya2 blk
Cc1cccnc1-n1c(-c2ccco2)nc2ccccc2c1=O	13%	-3	22%	-6%	50µM*	-2
O=c1[nH]c(O)c(C=Nc2ccccc2[N+](=O)[O-])c(=O)[nH]1	.	.	.	-3%	71µM*	.
Cc1cccc(-n2c(-c3cccs3)nc3ccccc3c2=O)c1	?	13	13%	79µM*	0%[59 µM]	-10
O=C1NC(=S)NC(=O)C1C/C=C/c1ccccc1	79µM*	9	-22%	1%	7.9µM*	0
COc1cccc(N2C(=O)NC(=O)/C(=C/c3ccc([N+](=O)[O-])s3)C2=O)c1	22µM*	-22	35µM*	35µM*	11µM*	?
CN(C)CCN(C(=O)c1ccc(S(=O)(=O)N2CCc3ccccc32)cc1)c1nc2ccc(F)cc2s1	?	-21	5%	?	3.5µM*	-17
OC(COCc1ccc(Cl)cc1)CN1CC=C(c2ccccc2)CC1 (stereo not drawn)	1.1µM*!	-17	?	50µM*	?	-3
COc1ccccc1-n1c(-c2ccco2)n[nH]c1=S	22µM*	6	28%	-1%	22µM*	3
CCCC(C)c1nnc(NC(=O)CCS(=O)(=O)c2ccccc2)s1 (stereo not drawn)	50µM*	-2	?	?	4µM*	-11
C[C@@H]1O[C@@H](OC2CC(O)C3(CO)C4C(CCC3(O)C2)C2(O)CCC(C3=CC(=O)OC3)C2(C)C[C@H]4O)[C@H](O)[C@H](O)[C@H]1O (stereo partly drawn)	.	.	.	.	29%[59 µM]	.
CCC(=O)Nc1ccc(C(=O)OCc2ccccc2Cl)cc1	7%	-7	61%	3%	24%[59 µM]	0
COc1cc2c(cc1OC)C(C(=O)N1CCC3(CC1)OCCO3)C(c1ccccc1F)N(C)C2=O (stereo not drawn)	3%[57.1 µM]	-10	20%	3%	0.79µM*	-1
Cc1cc(/C=C2\C(=O)NC(=O)N(c3ccc(Br)cc3)C2=O)c(C)n1-c1cc(C(=O)O)cc(C(=O)O)c1	22µM*	.	?	56µM*	20µM*	-84*
O=[N+]([O-])c1cccc(O)c1	-10%	0	9%	-2%	-19%[0.501 µM]	3
CCC(C)n1c(O)c(C(c2ccccn2)c2c(O)n(C(C)CC)c(=S)[nH]c2=O)c(=O)[nH]c1=S (stereo not drawn)	?	-14	29%	35µM*	11µM*	-14
CC(C)(C)NC(=S)/N=C(\N)N[N+](=O)[O-]	-12%	7	11%	?	22µM*	4
COc1ccc(CC2c3cc(OC)c(OC)cc3CCN2C)cc1O (stereo not drawn)	0%	9	30%	3%	20%	1
COc1ccccc1CNCC(=O)Nc1cc(S(=O)(=O)N2CCCCC2)ccc1C	1.8µM*	1	?	.	.	9
COc1ccc(-c2nn(-c3ccccc3)cc2C(=O)N2c3ccc(C)cc3C3CN(C)CCC32)cc1 (stereo not drawn)	-22%	-8	1%	?	?	-18
COc1ccccc1C(=O)Nc1ccc2nc(SCC(=O)N3CCCc4ccccc43)sc2c1	-16%	.	66%	-36%	-13%[59 µM]	.
CC(=O)c1c(O)n(-c2cccc(Cl)c2)c(=O)[nH]c1=O (tested in a mixture with another compound)	-18%	-22	16%	-29%	50µM*	-3
COc1cc(C(=O)NCCSc2c(-c3ccccc3)[nH]c3ccccc23)cc(OC)c1OC	?	.	5%	-24%	-7%[59 µM]	.
N#CC(C#N)=Cc1cccnc1	-4%[57.1 µM]	-6	-24%	-1%	.	-1
CCCCc1ccc(NC(=O)c2cccn(Cc3ccc(Cl)cc3)c2=O)cc1	-12%	.	21%[57 µM]	13%	58%[59 µM]	.
CC(=O)NC(Cc1ccc(N(CCCl)CCCl)cc1)C(=O)NC(CC(C)C)C(=O)O (stereo not drawn)	-27%	0	15%	?	50µM*	3
SMILES	JMJD2A Tudor	CtBP-E1A inh	HP1b chromo inh	BAZ2B block	G9a inh	Six1-Eya2 blk
COc1ccccc1N1C(=O)NC(=O)/C(=C/c2ccc([N+](=O)[O-])s2)C1=O	56µM*	-26	?	35µM*	8.9µM*	?
Cn1c(O)c(C(c2ccncc2)c2c(O)n(C)c(=S)n(C)c2=O)c(=O)n(C)c1=S	-36%	?	26%	-3%	?	-68*
O=C(O)c1cc2ccccc2oc1=O	-16%	2	24%	7%	?	7
Cc1cc(NC(=O)c2cccn(Cc3cccc([N+](=O)[O-])c3)c2=O)no1	-18%	.	9%	-6%	5%[59 µM]	.
C=C[C@]12CN(C)[C@H]3C1[C@@]1(C(=O)Nc4ccccc41)[C@H]1C[C@H]2[C@H]3CO1	.	.	.	.	27%[21.5 µM]	.
COc1ccccc1N1C(=O)NC(=O)/C(=C/c2ccc3c4c(cccc24)CC3)C1=O	?	-4	11%	?	8.9µM*	-10
CCN1CCN(Cc2cc(Br)cc(OC)c2O)CC1	-22%	6	25%	12%	?	1
CC(C)(O)[C@@H]1C2OC(=O)[C@@H]1[C@]1(O)C[C@H]3O[C@]34C(=O)O[C@H]2[C@]14C (tested in a mixture with another compound)	.	.	.	.	14%[59 µM]	.
CCCN(CCC)C1CCc2cccc(O)c2C1 (stereo not drawn)	-19%	5	23%	.	24µM*!	5
C=CCN1CCc2cccc3c2[C@H]1Cc1ccc(O)c(O)c1-3	16µM*	-18	35µM*	?	0.53µM*	-7
O=C1NC(=O)N(Cc2ccccc2)C(=O)C1Cc1ccccc1 (stereo not drawn)	-16%	29	33%	.	.	15
CCOC(=O)c1ccc(N=C(c2ccccc2)c2c(O)n(C)c(=O)n(C)c2=O)cc1	11%	1	47%	-12%	50µM*	4
CC(C)CN1CCCC2(CCN(C(=O)Oc3ccccc3)CC2)C1	.	.	.	.	3%[12.7 µM]	.
Cc1ccc(-c2n[nH]c(=S)n2-c2ccccc2)cc1	20µM*	-6	2%	10%	1.3µM*	-2
CC(C)(C)OC(=O)NNC(=S)NC1CCCCC1	-3%	23	29%	-16%	25µM*	0
C[C@H]1CN([C@@H](C)CO)C(=O)c2cc(NC(=O)Nc3cccc4ccccc34)ccc2O[C@@H]1CN(C)Cc1ccc(-c2ccccc2)cc1	?	-2	-5%	.	.	-10
CC(C)CN1CC2(CCN(C(=O)Oc3ccccc3)CC2)C1	.	.	.	.	0%[12.7 µM]	.
CCCCC1(CCCC)C(=O)NC(=Nc2cccc(C)c2)NC1=O	-7%	-3	23%	18%	?	-15
O=C1NC(=S)NC(=O)C1Cc1ccccc1	89µM*	-4	?	.	.	2
Cc1ccc(NC(=O)C2CCN(C(=O)c3cnn(-c4ccccc4)c3-n3cccc3)CC2)cc1Cl	?	.	-5%	-16%	-1%[59 µM]	.
